Rows were chosen to be rich in hits. Some 11% of all compounds tested hit in one or more screens of this group.
G9a inh: G9a (human) methyltransferase inhibition | Q96KQ7 | G9a H3K9 monomethylation, AlphaScreen, 2 h | Potency, µM (series often up to 102 µM), usual class: inhibitors | 350,000 compounds, 8.8% hits | AID 504332; also: nearly all actives have a fitted effect of over 75% in size
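Using a bead-based AlphaScreen, monomethylated H3K9 product from 2 h room-temperature reactions (G9a 20 nM, peptide 500 nM, SAM 20 uM) was detected with 0.5 ug/mL rabbit anti-H3K9me1 antibody.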
HP1b chromo inh: HP1-beta chromodomain-methylated histone interaction inhibition | AlphaScreen HP1-beta / biotin-H3K9me3 peptide binding | Potency, µM (top dose mostly 114 µM), actives largely listed as inhibitors | 390,000 compounds, 0.56% hits | AID 540317; also: nearly all actives have a fitted effect of over 70% in size
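Compound inhibition of the preformed complex between 50 nM HP1-beta and 50 nM biotinylated H3K9me3 peptide was read by AlphaScreen. Buffer was PBS pH 7.4 with 0.01% Tween-20. Incubations ran 30 min at room temperature, with 10 ug/mL donor/acceptor beads.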
BAZ2B inh: inhibitors of human BAZ2B bromodomain | AID 504333 | 360,000 compounds, 4.4% hits | AlphaScreen BAZ2B-H3K14Ac peptide displacement | Potency, µM (doses to about 114 µM), hits mostly inhibitors; also: nearly all actives have a fitted effect of over 60% in size
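AlphaScreen displacement of biotin-H3(5-23)K14Ac peptide (50 nM final) from BAZ2B (50 nM final) in PBS pH 7.4, 0.01% Tween-20; complex preformed 30 min RT, then compounds (top 110 uM) 30 min RT, beads 20 min dark.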
L3MBTL1 block: L3MBTL1 (human) inhibition. Potency, µM (highest dose often 57.1 µM), usual class: inhibitors. 230,000 compounds, 0.66% hits. Q9Y468. AlphaScreen L3MBTL1–H3K9me1 peptide binding; also: nearly all actives have a fitted effect of over 60% in size
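Displacement of a biotinylated histone H3(1-15) peptide monomethylated at Lys9 (75 nM) from L3MBTL1 (50 nM) was measured by AlphaScreen after a 30 min room-temperature compound incubation; cefsulodin titration served as intraplate control.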
JMJD2A Tudor: blocks the human JMJD2A Tudor domain. O75164. AlphaScreen JMJD2A-Tudor / H3K4me3 peptide binding. Potency, µM (titrated, usually from 114 µM), usual class: inhibitors. 390,000 compounds, 4.4% hits; also: nearly all actives have a fitted effect of over 50% in size
Each line names hits and unclear results; the compound was inactive in the other large screens. Calls follow the shape of the dose curve; as a rule, active = well fitted inhibition curve with a large enough effect; inconclusive = small, poorly fitted or top-dose-only effect; inactive = no such curve, though single readings can be large or run the other way.

Cc1ccc(CN(C)C(=O)C2CCCN2C(=O)c2cccs2)o1 (centres undefined)	G9a inh 45µM
C=CCOC(=O)c1cc(-c2ccc(/C=C3\C(=O)NC(=O)C(C#N)=C3C)o2)ccc1Cl	G9a inh 8.9µM, BAZ2B inh 35µM, JMJD2A Tudor 50µM (no result: L3MBTL1 block)
CC(=O)NC(CCS(C)(=O)=O)C(=O)Nc1cccc(C(C)=O)c1 (centres undefined)	G9a inh 25.1µM
CCOc1ccc(CNC(=O)Cn2nc(C)n3cccc3c2=O)cc1	none (no result: L3MBTL1 block)
Cc1ccc(C2=NN(S(=O)(=O)c3ccccc3)C(c3ccco3)C2)cc1 (centres undefined)	none
CC1=CCC(/C=N\Nc2nnc3c(n2)[nH]c2ccccc23)CC1 (centres undefined)	BAZ2B inh 50.1µM (no result: HP1b chromo inh, JMJD2A Tudor)
CCOC(=O)/C(C#N)=C1/C(=O)N(Cc2ccccc2)c2ccccc21	G9a inh 25µM, HP1b chromo inh 14µM, BAZ2B inh 25µM, JMJD2A Tudor 25µM (no result: L3MBTL1 block)
CCn1c(SCC(=O)NNC(=S)Nc2ccccc2)nnc1-c1ccc(Cl)cc1	G9a inh 20µM
COc1cccc(NC(=S)Nc2ccc(F)cc2)c1	none
C/C(Cl)=C\Cn1c(O)c(N=NC(N)=S)c2cc(Br)ccc21	HP1b chromo inh inconclusive, BAZ2B inh 10µM, JMJD2A Tudor 45µM (no result: G9a inh)
Cc1ccc2c(c1)c(=O)c(S(=O)(=O)c1ccc(C)c(C)c1)cn2CC(=O)Nc1ccccc1	none (no result: L3MBTL1 block)
COc1ccc(NC(=O)CSc2nc(O)cc(=O)[nH]2)c(OC)c1	none (no result: L3MBTL1 block)
COCCCN1C(=O)C(=O)/C(=C(/O)c2ccc(OC(C)C)cc2)C1c1ccc(O)c(OC)c1 (centres undefined)	G9a inh 56.2µM, JMJD2A Tudor 50.1µM
O=C(CCNc1cccc(F)c1)c1cccc([N+](=O)[O-])c1	G9a inh 7.1µM, BAZ2B inh 35µM, JMJD2A Tudor inconclusive
NC(=NCCC[C@H](N)C(=O)O)NO	none (no result: HP1b chromo inh, BAZ2B inh, L3MBTL1 block, JMJD2A Tudor)
Cc1cc(S(=O)(=O)N2CCN(Cc3noc(CCC(=O)N4CCCCC4)n3)CC2)ccc1F	G9a inh inconclusive (no result: L3MBTL1 block)
CCc1ccc(CNC(=O)Cn2nc(C)c3c(C)n(-c4ccc(C)cc4)nc3c2=O)cc1	none (no result: L3MBTL1 block)
CCOC(=O)N1CCc2c(sc(NC(=O)CN3CCOCC3)c2C(=O)Nc2ccccc2)C1	G9a inh inconclusive, BAZ2B inh inconclusive
CCOc1ccc(-n2c(C)cc(/C=C3/C(=N)N4C(=NC3=O)SN=C4S(C)(=O)=O)c2C)cc1	G9a inh 28µM, BAZ2B inh 56µM, JMJD2A Tudor inconclusive (no result: L3MBTL1 block)
CCNc1c(C(=O)O)ccc2c1C(=O)c1ccccc1C2=O	G9a inh inconclusive, BAZ2B inh 35.5µM
COc1cc(CN(CCc2c(C)[nH]c3ccc(C)cc23)C(=S)NC(C)(C)C)cc(OC)c1OC	G9a inh inconclusive, HP1b chromo inh inconclusive, BAZ2B inh inconclusive, JMJD2A Tudor 50.1µM
COCCN1C(=O)C(=O)/C(=C(/O)c2ccc(S(=O)(=O)N3CCOCC3)cc2)C1c1ccc(O)cc1 (centres undefined)	G9a inh 70.8µM, BAZ2B inh inconclusive
N#Cc1c2ccc(O)cc2n2ccccc12	G9a inh 4µM
O=[N+]([O-])c1cc(/C=N/O)ccc1SCc1ccccc1	none
O=C1CS/C(=N/N=C/c2ccccc2)N1Cc1ccco1	none (no result: G9a inh)
COc1ccc(C2C(C(=O)/C=C/c3ccco3)=C(O)C(=O)N2CCN2CCOCC2)cc1OC (centres undefined)	G9a inh 50.1µM (no result: BAZ2B inh, L3MBTL1 block)
Cc1cc(/C=N/NC(=O)c2ccncc2)c(C)n1-c1ccccc1	G9a inh inconclusive, BAZ2B inh inconclusive
O=C(CSc1cn(CCNC(=O)c2ccccc2)c2ccccc12)NCc1ccco1	G9a inh 40µM, BAZ2B inh inconclusive, JMJD2A Tudor inconclusive (no result: L3MBTL1 block)
NC(=O)N/N=C/c1ccc(-c2ccc(S(=O)(=O)Nc3ncccn3)cc2)o1	G9a inh 11µM
CCCCNCCOCCOc1ccc(F)cc1	G9a inh 11.2µM, HP1b chromo inh inconclusive, BAZ2B inh 79.4µM, JMJD2A Tudor 5.01µM
CCOC(=O)C1CCCN(CCC(=O)Nc2ccccc2C)C1 (centres undefined)	none
c1cncc(-c2cncnc2NC2CCNCC2)c1	none (no result: HP1b chromo inh, BAZ2B inh, L3MBTL1 block, JMJD2A Tudor)
Cc1cc(S(=O)(=O)N2CCCC(N3CCOCC3)C2)c(C)cc1Cl (centres undefined)	G9a inh 45µM

Screening data (PubChem BioAssay)
